Experimental data as given in PubChem BioAssay AID1159580 (chemical genetic matrix, 2015).
Values joined by “and” are separate entries in the source; they are usually repeats but may differ in a detail not shown here. Equal values may be shown once. In all, about 5,500 compounds went through this assay and about 2,000 (36%) were called active. About 18% were inconclusive and are not listed. Rule as the data show it: active = normalized growth mostly below about 0.91 (no sharp cut-off); inconclusive = no clear call, values can overlap the other calls; inactive = mostly above about 0.92. The list shows a part of the results.

Assay: chemical genetic growth profiling, strain panel (AID 1159580);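 also: tested at 20 µM; growth read once vehicle control cultures reached saturation at 30 °C; 1 = growth at the plate median or of vehicle wells; lower values mean less growth of the strain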
Settings: S. cerevisiae deletion strains, growth OD

Measured: normalized growth

Oc1cc(O)c2c(c1)O[C@H](c1cc(O)c(O)c(O)c1)[C@H](O)C2
active: locus YDR159W, strain sac3, stronger effect = lower value 1.18 [resistant]
inactive: locus YAL021C, strain ccr4, stronger effect = lower value 0.992 | locus YAL026C, strain drs2, stronger effect = lower value 1.02 | locus YAL030W, strain snc1, stronger effect = lower value 1.01 | locus YBL061C, strain skt5, stronger effect = lower value 1.02 | locus YBR009C, strain hhf1, stronger effect = lower value 1.02 | locus YBR021W, strain FUR4, stronger effect = lower value 1.03 | locus YBR023C, strain chs3, stronger effect = lower value 1.02 | locus YBR171W, strain sec66, stronger effect = lower value 1.03 | locus YBR229C, strain ROT2, stronger effect = lower value 0.996 | locus YBR231C, strain swc5, stronger effect = lower value 1 | locus YBR279W, strain paf1, stronger effect = lower value 1.01 | locus YCL011C, strain gbp2, stronger effect = lower value 1.02 | locus YCL016C, strain dcc1, stronger effect = lower value 1.02 | locus YCL029C, strain bik1, stronger effect = lower value 0.986 | locus YCL061C, strain MRC1, stronger effect = lower value 1.02 | locus YCL069W, strain vba3, stronger effect = lower value 1.02 | locus YCR088W, strain abp1, stronger effect = lower value 1.02 | locus YDL005C, strain med2, stronger effect = lower value 1.03 | locus YDL035C, strain GPR1, stronger effect = lower value 1.03 | locus YDL040C, strain nat1, stronger effect = lower value 1.01 | locus YDL074C, strain BRE1, stronger effect = lower value 0.981 | locus YDL101C, strain DUN1, stronger effect = lower value 0.985 | locus YDL185W, strain tfp1, stronger effect = lower value 0.983 | locus YDL192W, strain arf1, stronger effect = lower value 0.982 | locus YDR001C, strain nth1, stronger effect = lower value 1.02 | locus YDR069C, strain doa4, stronger effect = lower value 0.993 | locus YDR101C, strain arx1, stronger effect = lower value 0.985 | locus YDR137W, strain rgp1, stronger effect = lower value 1.06 | locus YDR150W, strain NUM1, stronger effect = lower value 0.995 | locus YDR162C, strain NBP2, stronger effect = lower value 1.02 | locus YDR195W, strain ref2 1.05 | locus YDR297W, strain sur2, stronger effect = lower value 1.02 | locus YDR318W, strain mcm21, stronger effect = lower value 0.999 | locus YDR334W, strain swr1, stronger effect = lower value 1.02 | locus YDR335W, strain msn5, stronger effect = lower value 1.01 | locus YDR388W, stronger effect = lower value 0.988 | locus YDR392W, strain spt3, stronger effect = lower value 1.02 | locus YDR502C, strain sam2, stronger effect = lower value 1.02 | locus YEL003W, strain gim4, stronger effect = lower value 1.02 | locus YEL037C, strain rad23, stronger effect = lower value 1.01 | locus YEL061C, strain CIN8 (second series), stronger effect = lower value 1.03 | locus YEL061C, strain CIN8, stronger effect = lower value 0.999 | locus YER015W, strain faa2, stronger effect = lower value 0.999 | locus YER016W, strain bim1, stronger effect = lower value 1.02 | locus YER110C, stronger effect = lower value 0.984 | locus YER111C, strain swi4, stronger effect = lower value 1.01 | locus YER155C, strain BEM2 (second series), stronger effect = lower value 1.01 | locus YER155C, strain BEM2, stronger effect = lower value 1.01 | locus YER167W, strain BCK2, stronger effect = lower value 1.02 | locus YFR010W, strain ubp6, stronger effect = lower value 1.02 | locus YGL078C, strain dbp3, stronger effect = lower value 0.993 | locus YGL086W, strain mad1, stronger effect = lower value 0.993 | locus YGL167C, strain pmr1, stronger effect = lower value 1.01 | locus YGL173C, strain kem1, stronger effect = lower value 1.02 | locus YGL227W, strain vid30, stronger effect = lower value 1.02 | locus YGL240W, strain doc1, stronger effect = lower value 1.03 | locus YGL248W, strain PDE1, stronger effect = lower value 0.991 | locus YGL253W, strain hxk2, stronger effect = lower value 1.03 | locus YGR135W, strain pre9, stronger effect = lower value 0.99 | locus YGR252W, strain gcn5, stronger effect = lower value 1.02 | locus YHR013C, strain ard1, stronger effect = lower value 1.03 | locus YHR027C, strain rpn1, stronger effect = lower value 1.02 | locus YHR030C, strain SLT2, stronger effect = lower value 0.992 and 0.996 | locus YHR079C, strain IRE1 (second series), stronger effect = lower value 1.01 | locus YHR079C, strain IRE1, stronger effect = lower value 1.01 | locus YHR094C, strain hxt1, stronger effect = lower value 0.983 | locus YHR129C, strain ARP1, stronger effect = lower value 0.997 | locus YHR142W, strain chs7, stronger effect = lower value 1.04 | locus YHR200W, strain rpn10, stronger effect = lower value 0.994 | locus YIL066C, strain RNR3, stronger effect = lower value 1.01 | locus YIL073C, strain SPO22, stronger effect = lower value 1.01 | locus YIL125W, strain kgd1, stronger effect = lower value 0.997 | locus YIR030C, strain dcg1, stronger effect = lower value 1 | locus YJL092W, strain hpr5, stronger effect = lower value 1.02 | locus YJL095W, strain BCK1 (second series), stronger effect = lower value 1.02 | locus YJL095W, strain BCK1, stronger effect = lower value 0.947 and 1.01 | locus YJL115W, strain asf1, stronger effect = lower value 1.03 | locus YJL129C, strain trk1, stronger effect = lower value 1.08 | locus YJL134W, strain LCB3, stronger effect = lower value 0.992 | locus YJL154C, strain vps35, stronger effect = lower value 1.02 | locus YJL164C, strain tpk1, stronger effect = lower value 1.01 | locus YJL166W, strain qcr8, stronger effect = lower value 1.02 | locus YJL168C, strain set2, stronger effect = lower value 1 | locus YJL187C, strain SWE1 (second series), stronger effect = lower value 0.952 | locus YJL187C, strain SWE1, stronger effect = lower value 1.02
